Screening data: PubChem, several laboratories
The full list was thinned out, with hits kept by preference.
GC-B act = GC-B (human) receptor activation | AID 1920062 | P20594 | actives 0.11% (n = 370,000) | HEK293-GC-B cells, CNP EC30, cGMP TR-FRET; 0% at EC30 CNP, 100% saturating CNP | activation, % at 10 µM;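 active = activation at 10 µM reaching about 35% in either raw or pattern-adjusted values, limit read from the data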
NPR1 activator = GC-A (human) enzyme activation; actives 0.14% (n = 370,000); HEK293 GC-A cells, cGMP TR-FRET, EC30 ANP; 0% at EC30 ANP, 100% saturating ANP; activation, % at 10 µM; P16066; in the data active = activation above about 40%
ALR inh = blocks human ALR sulfhydryl oxidase activity. purified ALR, DTT oxidation, H2O2 HRP-luminol luminescence. AID 485317. inhibition, % (concentration not given with the values). P55789. actives 3.8% (n = 290,000);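 active = mean replicate inhibition above about 79%, with every replicate also reaching it, limit read from the data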
Target sequence (P55789 whole entry, looked up): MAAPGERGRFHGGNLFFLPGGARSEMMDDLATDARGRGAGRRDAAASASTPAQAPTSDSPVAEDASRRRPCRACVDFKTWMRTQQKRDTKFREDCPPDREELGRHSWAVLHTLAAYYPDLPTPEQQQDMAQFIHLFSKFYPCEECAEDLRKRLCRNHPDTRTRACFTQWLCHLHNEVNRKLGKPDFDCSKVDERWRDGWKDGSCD
HDAC3 inhib = inhibitors of human histone deacetylase 3 | O15379 | recombinant HDAC3, fluorogenic peptide/trypsin coupled, fluorescence | inhibition, % at 8.3 µM | actives 0.15% (n = 320,000) | AID 2718; in the data active = inhibition above about 26%, passing the limit was not always enough
Target sequence (O15379 whole entry, looked up): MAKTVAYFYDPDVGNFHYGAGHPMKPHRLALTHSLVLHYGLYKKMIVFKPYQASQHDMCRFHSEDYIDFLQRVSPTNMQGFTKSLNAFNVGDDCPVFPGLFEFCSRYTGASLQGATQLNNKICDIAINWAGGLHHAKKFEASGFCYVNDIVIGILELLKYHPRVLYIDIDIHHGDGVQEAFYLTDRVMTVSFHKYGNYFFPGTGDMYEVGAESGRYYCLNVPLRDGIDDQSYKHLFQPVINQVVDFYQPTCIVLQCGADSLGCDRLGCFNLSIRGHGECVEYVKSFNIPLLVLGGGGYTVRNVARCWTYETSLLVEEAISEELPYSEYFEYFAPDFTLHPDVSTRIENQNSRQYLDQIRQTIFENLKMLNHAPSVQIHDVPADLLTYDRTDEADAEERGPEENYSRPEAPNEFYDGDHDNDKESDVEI
* = called active by the depositor; ? = inconclusive; / = no result shown.

SMILES | GC-B act | NPR1 activator | ALR inh | HDAC3 inhib
COC(=O)C1=C(C)N(C)C(=NCc2cc(OC)c(OC)c(OC)c2)NC1c1cccc(C(F)(F)F)c1 (stereo not given) | -3.7 | -7.3 | / | /
O=[N+]([O-])c1cc(S(=O)(=O)O)cc([N+](=O)[O-])c1NN(c1ccccc1)c1ccccc1 | 6.3 | 0.3 | 98.5* | 2.9
CCOC(=O)N1CCC(NC(=O)CS(=O)(=O)Cc2nc(-c3cccc(OC)c3)oc2C)CC1 | 6.0 | -12.6 | 98.6* | -7.3
COc1cccc(-c2nc(CS(=O)(=O)CC(=O)NC3CCCCC3C)c(C)o2)c1 (stereo not given) | -0.8 | -7.1 | 93.1* | 8.0
CCN(CCCNC(=O)COc1cc(=O)n(CC)c2ccccc12)c1ccccc1 | -6.8 | -5.5 | 99.0* | 2.0
O=C(COC(=O)c1cc(=O)[nH]c2ccccc12)Nc1ccccc1F | 0.4 | -6.1 | -0.1 | 7.8
C=CCSc1nc2c(c(=O)[nH]c(=O)n2C)n1Cc1ccc(C)cc1 | 37.7* | 24.4 | -20.7 | 3.8
COc1ccc(NC(=O)c2cc(-c3cc(Cl)ccc3C)n[nH]2)c(OC)c1 | -0.3 | 3.5 | / | /
Oc1ccccc1Nc1nc(NCC2CCCO2)c2ccccc2n1 (stereo not given) | -6.4 | 5.5 | 98.8* | -7.2
Nc1nonc1NC(=O)CSc1nc2ccccc2s1 | -5.2 | -6.1 | 98.4* | -3.3
CC1CCC2(CC1)Nc1ccccc1C(=O)N2c1ccccc1 (stereo not given) | -21.0 | -35.5 | -2.4 | -19.9
COc1cc(C2C3=C(CCCC3=O)Nc3[nH]n(-c4ccccc4)c(=O)c32)ccc1O (stereo not given) | 3.9 | 1.8 | 99.9* | 3.9
O=C(Nc1ccc(O)cc1)c1ccc2c(c1)C(=O)N(N1C(=O)c3ccccc3C1=O)C2=O | 0.5 | -1.5 | 91.5* | 3.4
O=C(CCCCCNC(=O)N1CCn2c1nc1ccccc12)NCc1ccc(F)cc1 | -1.1 | -11.2 | -3.5 | -1.7
CCn1c2ccccc2c2cc(NC(=O)CSc3nnc(-c4ccc(OC)c(OC)c4)n3N)ccc21 | 0.1 | 0.2 | 98.4* | 4.4
NCCN1C(=O)S/C(=C\c2ccc3c(c2)OCO3)C1=O | -12.6 | -17.1 | 92.4* | /
O=C1CSC(c2ccc(F)c(F)c2)N1c1ccccc1F (stereo not given) | -1.5 | 2.1 | 98.4* | 3.8
CCn1c(N)c(C(=O)NC2CCCCC2)sc1=S | -2.9 | 3.3 | 98.2* | 9.0
COc1cccc(OC)c1C(=O)Nc1ccc(C)cc1C(=O)c1ccccc1 | -5.9 | -3.0 | 5.0 | -1.6
CCN(C(=O)CCNC(=O)Cn1cnc2ccccc2c1=O)c1cccc(Cl)c1 | -1.3 | -2.0 | -7.9 | 2.7
O=C(CSc1nc(O)cc(=O)[nH]1)C1CC1 | -1.8 | 7.7 | 85.8* | 1.3
CC[n+]1c(/C=C/C=C/N(C(C)=O)c2ccccc2)sc2cc(OC)ccc21 | 4.8 | -0.2 | ? | 45.2*
Cc1ccc(SC(CC(=O)c2ccc(C)cc2)C(=O)O)cc1 (stereo not given) | -1.6 | -1.1 | 99.1* | -1.3
CC(C(=O)Nc1sccc1C(N)=O)N1C(=O)C2CC=CCC2C1=O (stereo not given) | 0.3 | -0.6 | 96.8* | 4.1
Cc1ccc(OC(=O)COc2ccccc2C)c(-n2nc3ccccc3n2)c1 | -0.4 | -7.2 | 96.3* | 1.0
SMILES | GC-B act | NPR1 activator | ALR inh | HDAC3 inhib
COc1cc(CNc2ccc3[nH]c(=O)[nH]c3c2)cc(Cl)c1OCC(=O)NC(C)(C)C | -5.8 | -7.8 | 97.6* | -0.1
O=C(NC1CCCCN(Cc2ccc(Cl)cc2)C1=O)c1ccc(Cl)cc1Cl (stereo not given) | -5.4 | -1.5 | / | /
COCCNC(=O)CSc1cc(-c2ccccc2)c2ccc(OC)cc2n1 | -0.7 | 1.9 | 97.0* | -2.1
COc1ccc(C(=O)Nc2ccc(C)cc2C(=O)c2ccccc2)c(OC)c1 | 3.5 | -4.0 | 96.8* | -2.1
COC(=O)C(/C=N/OCc1ccc([N+](=O)[O-])cc1)NC(=O)c1ccccc1 (stereo not given) | -4.4 | 1.8 | 15.1 | 43.7*
Cc1nc(SCC(=O)N2CCOCC2)c2c3c(sc2n1)CCC3 | -1.3 | -4.5 | 1.2 | 5.5
O=C(Nc1cccc(NC(=O)c2ccco2)c1)c1cccc(Br)c1 | -4.4 | -4.7 | / | 3.6
Cc1cc(C)nc(SCC(=O)c2ccc(C)c(C)c2)n1 | 10.7 | -3.1 | 6.7 | 8.3
C=CCn1c(N)c(C(=O)N2CCN(C)CC2)sc1=S | 7.8 | -1.5 | 98.5* | -1.8
O=C(CCSC1=NCCCN1)c1ccc(F)cc1 | -1.2 | 78.3* | / | /
COC(=O)CS(=O)(=O)c1nnc([C@H](Cc2ccccc2)NC(=O)OC(C)(C)C)o1 | -15.5 | -18.1 | 19.0 | 55.4*
COC(=O)[C@]12C[C@H](CC(=O)NCCCN3CCCC3=O)C(=O)N(Cc3ccco3)C1=C[C@H](COCc1ccccc1)O[C@@H]2C | 7.9 | 2.3 | / | /
NC(=O)CC(NC(=O)c1ccc(Br)cc1)c1ccc(N2CCCCCC2)c([N+](=O)[O-])c1 (stereo not given) | 0.5 | -6.7 | -1.4 | 10.7
COc1cc(NC(=O)CN(c2ccc(C)cc2)S(=O)(=O)c2c(C)n[nH]c2C)cc(OC)c1 | -5.2 | -9.5 | 3.3 | 4.6
CC(C)COc1ccc(C(=O)CCN2CCCCC2)cc1 | -5.5 | 8.7 | 0.4 | 5.0
O=c1oc2ccccc2c(Nc2ccc(O)cc2)c1[N+](=O)[O-] | -14.4 | 11.8 | 94.4* | -3.5
COc1ccc(-c2[nH]c(-c3ccccc3)nc2SCC(=O)Nc2nccs2)cc1 | -3.6 | -3.4 | 98.3* | /
O=C(N/N=C/c1ccc(F)cc1)c1cccc(NC(=O)c2ccc(F)cc2)c1 | 2.5 | 4.8 | -2.4 | -0.5
O=c1c2ccccc2cnn1Cc1n[nH]c(=S)n1-c1cc(Cl)cc(Cl)c1 | -6.3 | 1.6 | 33.5 | 1.9
Cn1c(CCNC(=O)c2ccccc2Cl)n[nH]c1=S | -6.8 | -2.3 | 96.0* | 1.6
CCOC(=O)c1c(C)[nH]c(C(=O)N2CCN(c3ccc(OC)cc3)CC2)c1C | 2.4 | -2.0 | 97.9* | 7.0
COCCN(C(=O)c1csnn1)C(C(=O)NC1CCCCC1)c1ccc(Cl)cc1 (stereo not given) | -6.1 | -8.4 | 1.0 | 10.0
COc1cccc(C2C(C(=O)c3cc4cccc(OC)c4o3)=C(O)C(=O)N2c2cc(C)on2)c1OC (stereo not given) | -9.5 | 1.4 | 8.9 | 2.4
CCN1CCN(c2nc3c(c(=O)[nH]c(=O)n3C)n2CCSc2nc3ccccc3s2)CC1 | -3.3 | -4.9 | / | 4.4
CC(C)c1nc(CNC(=O)C2CCC(=O)N(CCc3ccc(Cl)cc3)C2)no1 (stereo not given) | -2.7 | 2.6 | -1.6 | -0.2
Cn1cccc1C(=O)OCC(=O)N1CCN(c2ccccc2)CC1 | 3.2 | 3.0 | 97.9* | -8.6
CCCCn1c(-c2csc3c2CCCC3)n[nH]c1=S | -3.2 | -2.7 | 9.2 | 1.5
COc1ccc(NC(=O)CSc2c3c(nc4cc(Cl)ccc24)CCCC3)cc1OC | -8.9 | -11.5 | 98.6* | -2.4
Cc1ccc(NNC(N)=S)cc1Cl | -4.6 | 1.5 | 99.4* | -2.2
